MsrA act: bovine methionine sulfoxide reductase A activation; purified bovine MsrA, absorbance read-out; 0.3% of 360,000 active; activation, % at 10.6 µM; AID 602163; in the data active = activation above about 7.5%;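 also: 0% = vehicle and 100% = reference activator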
HGIII-sPLA2 inh: Inhibits HGIII-sPLA2 liposome hydrolysis, primary screen | Q9NZ20 | QFRET BODIPY PC-A2 liposome hydrolysis, fluorescence | inhibition, % at 12.2 µM | 0.56% of 370,000 active | AID 743126;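 active = inhibition above mean plus 3 SD of compounds lying within the high and low control bounds, cut at about 19% in these data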;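 also: 0% = median of test compound wells and 100% = no enzyme DMSO wells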
Target sequence (Q9NZ20 whole entry, looked up): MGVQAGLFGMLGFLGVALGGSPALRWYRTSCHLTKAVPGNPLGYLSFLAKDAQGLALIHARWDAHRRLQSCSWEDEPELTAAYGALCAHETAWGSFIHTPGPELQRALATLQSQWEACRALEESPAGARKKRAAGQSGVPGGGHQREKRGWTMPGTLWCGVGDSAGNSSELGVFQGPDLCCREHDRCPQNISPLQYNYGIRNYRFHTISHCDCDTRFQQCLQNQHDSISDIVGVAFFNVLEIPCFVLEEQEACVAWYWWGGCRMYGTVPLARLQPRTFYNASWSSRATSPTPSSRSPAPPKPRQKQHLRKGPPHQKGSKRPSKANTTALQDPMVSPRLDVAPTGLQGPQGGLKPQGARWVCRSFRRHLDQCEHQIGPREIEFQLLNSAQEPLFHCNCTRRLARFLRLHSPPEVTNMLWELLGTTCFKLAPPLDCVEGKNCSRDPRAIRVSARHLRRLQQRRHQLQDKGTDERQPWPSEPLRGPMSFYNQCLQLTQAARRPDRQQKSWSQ
MsrA inhibitor: inhibits bovine methionine sulfoxide reductase A | purified bovine MsrA, absorbance read-out | inhibition, % at 15.5 µM | 0.75% of 360,000 active | AID 651718; in the data active = inhibition above about 4.5%;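 also: 0% = vehicle wells with enzyme and 100% = reference inhibitor wells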
rCAG binder: molecules binding r(CAG) RNA repeats; r(CAG) RNA repeat, TO-PRO-1 dye displacement fluorescence; inhibition, % at 3 µM; 1.3% of 370,000 active; AID 651821;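 active = inhibition above the plate cutoff, the mean of all test compounds on that plate plus 3 SD, cut at about 35% in these data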;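 also: 0% = DMSO alone and 100% = 100 µM mitoxantrone as full dye displacement; higher means more dye released from RNA so lower well fluorescence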
rCAG binder conf: r(CAG) RNA repeat binding, confirmation; inhibition, % at 3 µM; TO-PRO-1 dye displacement fluorescence; shares compounds with rCAG binder; 70% of 4,300 active; AID 652065;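 active = inhibition above a per-plate cutoff, the mean inhibition of sample wells plus 3 SD, cut at about 35% in these data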;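 also: loss of TO-PRO-1 fluorescence as compound displaces dye from 1x1 AA loop RNA; 0% = DMSO only wells and 100% = 100 µM mitoxantrone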
dCAG dye counter: counter-screen for rCAG RNA binders: DNA CAG dye complex inhibitors. shares compounds with rCAG binder. 94% of 4,300 active. inhibition, % at 3 µM. d(CAG) DNA oligo TO-PRO-1 dye displacement, fluorescence;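 active = inhibition above its plate's cutoff, the mean test-well inhibition plus 3 SD, cut at about 4.8% in these data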;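 also: 0% = DNA dye mix with DMSO and 100% = 100 µM mitoxantrone; hits displace the dye from DNA and so lower well fluorescence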
DNA CAG DR: disrupts DNA CAG TO-PRO-1 complex in dose response. 20% of 250 active. shares compounds with rCAG binder. IC50, µM. DNA CAG/GTC duplex TO-PRO-1 dye displacement fluorescence; in the data active = IC50 below about 10 µM
Active calls of the source: *; i = inactive; x = no result given. Only some compounds are listed: those with a hit (about 2.8% of all), similar ones and a draw of the others.

SMILES	MsrA act	HGIII-sPLA2 inh	MsrA inhibitor	rCAG binder	rCAG binder conf	dCAG dye counter	others
CC(C)c1ccc(NC(=O)Nc2nc(C(N)C3CCCCC3)cs2)cc1 (stereo not drawn)	3	7	-2	35*	21	5.5*
CC1=NN(c2ccc(C(=O)O)cc2)C(=O)/C1=C\c1ccc(OC(=O)c2cccs2)cc1	-4	-1	1	45*	52*	18*
N#CC(C#N)=C(Nc1ccc(F)cc1)SCc1cccc(Br)c1	-8	-88	2	47*	51*	16*	DNA CAG DR=>30
CC(N)c1csc(Nc2ccc(C(=O)NCCCO)cn2)n1 (stereo not drawn)	-3	8	-1	4	x	x
CN(C)c1ccc(-c2ccnc3c2CC(C)(C(=O)Nc2ccc(Cl)c(C(F)(F)F)c2)O3)cc1 (stereo not drawn)	-9	14	1	13	x	x
Cc1ccc(C(=O)OC(C)C(=O)Nc2ccc(S(N)(=O)=O)cc2)cc1S(=O)(=O)N1CCOCC1 (stereo not drawn)	-1	-19	0	7	x	x
NS(=O)(=O)c1ccc2c(c1)C1C=CCC1C(C1CC=CCC1)N2 (stereo not drawn)	-2	0	1	62*	26	14*
O=C(NC(=S)Nc1ccc(S(=O)(=O)Nc2nccs2)cc1)c1ccccc1F	-4	-1	-1	42*	41*	13*
CCCn1nc(NS(=O)(=O)c2cccc3nonc23)c2cc3cccc(C)c3nc21	-1	-6	3	85*	78*	41*
N=c1c(S(=O)(=O)c2ccc(Cl)cc2)cc2c(=O)n3ccccc3nc2n1Cc1ccco1	-5	1	2	36*	56*	25*
Cc1ccc(S(=O)(=O)Oc2ccccc2/C=C2/SC(=O)NC2=O)cc1	-3	-38	2	44*	36*	7.0*
COc1ccc(NC(=O)c2ccco2)cc1NC(=O)c1cccc(OC(C)C)c1	3	0	0	5	x	x
Nc1c(C=C2C=CC(=O)C=C2)c(=O)nc2sc(CC(=O)N3CCCCC3)nn12	-7	-37	2	20	x	x
COc1cc(NC(=O)c2cccc(F)c2)ccc1NC(=O)c1cc2ccccc2o1	0	11	0	3	x	x
O=[N+]([O-])c1cc(Cc2ccccc2)cc(C=Nc2ccc(N3CCOCC3)cc2)c1O	5	x	x	x	x	x
O=C1COc2ccc(C(=O)COC(=O)/C=C/c3ccco3)cc2N1	-7	x	x	x	x	x
CC(C)(C)c1nc(NC(=O)Nc2ccccc2)sc1Br	-4	-16	0	36*	16	16*
Cc1ccc([C@@H]2CC=C(C(=O)O)[C@H](c3cccc(Cl)c3)N2S(=O)(=O)c2ccccc2C)cc1	-6	-38	-1	82*	77*	43*
O=C(O)/C(=C\c1ccccc1OC(F)F)c1ccc(-c2ccccc2)cc1	0	-13	1	48*	42*	13*
CCOc1cc(/C=N/N=C2/NC(=O)C(CC(=O)O)S2)ccc1OCc1ccc(Cl)cc1 (stereo not drawn)	-7	-20	3	60*	40*	10*
O=C(O)c1ccc(COc2ccccc2/C=C2/NC(=O)N(c3cccc(Cl)c3)C2=O)cc1	-9	-9	1	27	x	x
COc1ccc(N2CCN(C(=O)COc3ccc4c(C)c(C)c(=O)oc4c3C)CC2)cc1	-2	x	x	x	x	x
Nc1nnn(CC(=O)N/N=C/c2cccc3ccccc23)n1	-5	9	3	1	x	x
O=C1NN(c2ccc(Cl)c(Cl)c2)C(=O)/C1=C/c1ccc(-c2ccccc2C(=O)O)o1	-14	-2	1	73*	67*	26*
O=C(Nc1scc(-c2ccccc2)c1C(=O)O)c1ccccc1F	0	-11	1	20	x	x
SMILES	MsrA act	HGIII-sPLA2 inh	MsrA inhibitor	rCAG binder	rCAG binder conf	dCAG dye counter	others
CCCCc1nnc(NC(=O)CSc2nc(O)c(Cc3ccccc3)c(=O)[nH]2)s1	-14	12	1	0	x	x
Cc1ccccc1NC(=O)C1C2CCCC1C2c1ccccc1 (stereo not drawn)	-11	-2	0	-4	x	x
O=C(O)c1cc(NC(=O)c2ccc([N+](=O)[O-])cc2)cc(NC(=O)c2ccc([N+](=O)[O-])cc2)c1	-1	0	1	50*	34	7.2*
CC(C)=CCc1c(O)cc2oc3c(CC=C(C)C)c(O)c(O)c(CC=C(C)C)c3c(=O)c2c1O	-7	8	1	72*	67*	47*
S=c1nc(-c2cc(Cl)cc(Cl)c2)[nH][nH]1	3	-8	0	4	x	x
CCC(C)[C@H](Nc1nc(-c2ccccc2)nc2c1oc1ccccc12)C(=O)O (stereo partly drawn)	0	-19	0	74*	70*	32*	DNA CAG DR=i
COc1ccc(-c2c/c(=N\c3nc(-c4ccccc4)c(C)s3)c3ccccc3o2)cc1O	3	-20	3	39*	34	15*
CC(C)(C)C(=O)Nc1sc2c(c1C#N)CCN(Cc1ccccc1)C2	-3	8	0	6	x	x
NNC(=O)c1cc2ccccc2cc1O	-7	9	2	41*	5	4
OC12CCCCC1C(c1ccc3c(c1)OCO3)N(Cc1cccc(F)c1)CC2 (stereo not drawn)	-1	-23	0	-1	x	x
O=C(N/N=C/c1cc([N+](=O)[O-])ccc1O)NC12CC3CC(CC(C3)C1)C2	-2	-1	2	63*	36*	9.5*
Cc1cc(OCCCC(=O)N2CCCCC2)cc(C)c1Cl	-6	-9	0	-5	x	x
Oc1ccc(-c2n[nH]c(=S)n2Cc2ccccc2)cc1	1	10	0	1	x	x
O=C(NNC(=S)Nc1cccc2ccccc12)c1cccc(Br)c1	-10	14	1	66*	72*	36*
COc1ccc(-n2c(O)c(/C=N/NS(=O)(=O)c3cc(C)ccc3C)c3ccccc3c2=O)cc1OC	-2	-10	0	49*	73*	33*
Cc1cc(C)cc(OC(=O)c2cccnc2)c1	0	13	1	2	x	x
Cc1ccc(C(=O)NC(=S)Nn2cnnc2)cc1	-1	7	-1	0	x	x
COC(=O)c1cc2c(-c3ccccc3)cc3ccccn3c-2c1C(=O)OC	-11	3	1	4	x	x
O=C(N/N=C/c1ccccc1)c1cccc2ccccc12	-6	-5	1	-1	x	x

Screens: PubChem, The Scripps Research Institute Molecular Screening Center
